# According to PubChem BioAssay (NCI):
# The panel holds about 83,000 compounds, 20% with a hit somewhere; the sample as a whole holds those more often.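 Cells were grown in 96-well plates and exposed to the test compound at a single concentration for 48 hours; results are reported as percent growth, with values below 10 considered active.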 Activity calls are given as the source filed them.
# Tested on: HL-60(TB) leukemia
# Test: NCI-60 one-dose screen, 48 h (100 = growth as untreated, 0 = no growth, -100 = all killed)
# Conditions: 10 µM unless noted
row,SMILES,growth
1,CC(=O)O[C@@H]1CC2C(C)(C)CCCC2(C)C2=C1C(=O)C(C(C)C)=CC2=O (stereo not given in full),1.18% (active)
2,COc1cc(C(N)=O)cc(OC)c1OC,96.6% (inactive)
3,COc1cccc2c1C(=O)c1c(O)c3c(c(O)c1C2=O)C[C@@](O)(C(=O)CO)C[C@@H]3OC1C[C@H](N)[C@H](O)[C@H](C)O1 (stereo not given in full),-26.7% (active)
4,CCN(CC)CC(O)CNc1c2ccc(Cl)cc2nc2ccc(OC)cc12 (stereo not given),-0.864% (active)
5,Cc1occc1-c1nnc(SCC(=O)c2ccc(NC(=O)CC(C)C)cc2)o1,98.3% (inactive)
6,CCc1ccc(-c2nc(SCC(=O)NC3CCCCC3)n[nH]2)cc1,56.3% (inactive)
7,COc1ccc(/C=C2\CN(C(=O)CCN3CCC(=NO)CC3)C/C(=C\c3ccc(OC)cc3)C2=O)cc1,-14.4% (active)
8,O=[N+]([O-])c1ccc(/C=C/C2(CCl)OCCO2)cc1,76.2% (inactive)
9,CC(=O)Cc1cccnc1,82.4% (inactive)
10,CCCCCCCCCCSc1ncnc2nc[nH]c12,73.9% (inactive)
11,CC(=O)CC[C@H]1C(=O)N[C@@H](C(C)C)C(=O)N[C@@H](Cc2cc(O)cc(F)c2)C(=O)N2CCC[C@H](N2)C(=O)O[C@H](/C(C)=C/C=C/C(=O)OC(C)(C)C)C/C=C/C=C/[C@H](O)[C@H](C)[C@H]1O,56% (inactive)
12,O=C(N=Nc1c(O)[nH]c2ccccc12)c1oc2ccccc2c1CN1CCN(c2ccccc2)CC1,49.8% (inactive)
13,CNC(=O)NCC1OC(n2cnc3c(NC(=O)Nc4ccccc4)ncnc32)C2OC(=O)CC12 (stereo not given),82.7% (inactive)
14,COc1ccc2nc3cc(Cl)ccc3c(NCCCNCCC(C)O)c2c1 (stereo not given),-38.1% (active)
15,CC(=O)Nc1ccc(C=Nc2ccc3ccccc3c2)cc1,107% (inactive)
16,CN(C)CCn1c2ccc(Br)cc2c2nc3ccccc3nc21,26.2% (inactive)
17,CC(C)CCC[C@@H](C)[C@H]1CCC2C3=CCn4c(=O)ccc(=O)n4C3CC[C@@]21C (stereo not given in full),-43.3% (active)
18,Cn1cc(-c2nnc(-c3ccccc3)s2)c2cc(Br)cnc21,103% (inactive)
19,CCOC(=O)c1ccc2c(c1)ncn2-c1ccc(NC(=O)Nc2cccc(C)c2)cc1,78.3% (inactive)
20,Cc1cccc(Cl)c1NC(=O)c1cnc(Nc2cc(N3CCOCC3)cc(N3CCOCC3)c2)s1,45.3% (inactive)

row,SMILES,growth
1,CCOC(=O)c1noc2c1CCc1cn(Cc3cc(OC)cc(OC)c3)cc1-2,77.1% (inactive)
2,N#Cc1ccc(NC(=O)Nc2ccc(Cc3ccc(NC(=O)Nc4ccc(C#N)cc4)cc3)cc2)cc1,22.4% (inactive)
3,CC(=O)N1N=C(c2ccc(Nc3nc(Nc4ccc(F)cc4)nc(Nc4ccc(F)cc4)n3)cc2)CC1c1ccccc1 (stereo not given),83% (inactive)
4,O=C1/C(=C\c2cccn2Cc2ccc(Cl)cc2)c2ccccc2N1c1c(Cl)cccc1Cl,79.7% (inactive)
5,[O-]/[N+](=C\C=C\c1ccccc1)c1ccccc1,82.3% (inactive)
6,Cc1cc(C)c(S(=O)(=O)/N=c2/n(-c3ccccc3)nc3n2CCN3C2=NCCN2)c(C)c1,82.8% (inactive)
7,O=C1c2cc3c(cc2-c2c1c1ccc(Cl)cc1c(=O)n2CCCn1ccnc1)OCO3,-29.1% (active)
8,CCN(CC)CCOC(=O)Nc1c(C(C)C)cccc1C(C)C,101% (inactive)
9,Nc1ccn(C2CC(N)C(CO)O2)c(=O)n1 (stereo not given),84.6% (inactive)
10,Cc1cc(C2(c3ccc(O)c(C)c3)OS(=O)(=O)c3ccccc32)ccc1O,79% (inactive)
11,Clc1ccc(-c2cn(-c3ccccc3)c(-c3ccccc3)n2)cc1,47.5% (inactive)
12,Cc1cc(-c2ccccc2)cc(C)n1,104% (inactive)
13,Nc1nc(N)c2c(n1)NC(c1cccc(Nc3ccnc4cc(C(F)(F)F)ccc34)c1)CC(c1ccc(Br)cc1)=N2 (stereo not given),43.1% (inactive)
14,CCCCc1oc2ccccc2c1C(=O)c1ccc(O)cc1,68% (inactive)
15,O=c1oc2ccc(Br)cc2c(=O)n1-c1ccc(I)cc1F,-49.1% (active)
16,O=S(=O)(c1ccc(NC(=S)NCc2cccnc2)cc1)N1CCCCC1,64.9% (inactive)
17,Cc1ccc(-c2csc(NC(=O)N3CCN(c4cc5c(cc4F)c(=O)c(C(=O)O)cn5C4CC4)CC3)n2)cc1,-15.5% (active)
18,CCCCCCCCCCCCCCCCCC1=NC(C)(CO)CO1 (stereo not given),87.2% (inactive)
19,Cc1cc(=O)oc2cc(OCCn3c(C)nn(-c4ccc(Cl)cc4)c3=O)ccc12,-5.7% (active)
20,O=[N+]([O-])c1cc(Cl)c2[nH]c3c(Cl)cc([N+](=O)[O-])cc3c2c1,-28.5% (active)
